M1 antag = human M1 muscarinic receptor antagonists, primary screen, CHO-K1 cells, Fluo-8 calcium fluorescence, 1536-well | Muscarinic acetylcholine receptor M1 (Homo sapiens), P11229 | 360,000 tested, 1.3% active | AID 588852, 2011 | inhibition, % at 3 µM | CHO-K1 hM1, ACh EC80 antagonist;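 active = percent inhibition above its own plate's cutoff, namely the mean of that plate's compound wells plus 3 SD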;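 also: peak over basal fluorescence ratio during 140 s after agonist addition; 0% = ACh EC80 plus DMSO and 100% = DMSO alone without agonist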
Target sequence (P11229 whole entry, looked up): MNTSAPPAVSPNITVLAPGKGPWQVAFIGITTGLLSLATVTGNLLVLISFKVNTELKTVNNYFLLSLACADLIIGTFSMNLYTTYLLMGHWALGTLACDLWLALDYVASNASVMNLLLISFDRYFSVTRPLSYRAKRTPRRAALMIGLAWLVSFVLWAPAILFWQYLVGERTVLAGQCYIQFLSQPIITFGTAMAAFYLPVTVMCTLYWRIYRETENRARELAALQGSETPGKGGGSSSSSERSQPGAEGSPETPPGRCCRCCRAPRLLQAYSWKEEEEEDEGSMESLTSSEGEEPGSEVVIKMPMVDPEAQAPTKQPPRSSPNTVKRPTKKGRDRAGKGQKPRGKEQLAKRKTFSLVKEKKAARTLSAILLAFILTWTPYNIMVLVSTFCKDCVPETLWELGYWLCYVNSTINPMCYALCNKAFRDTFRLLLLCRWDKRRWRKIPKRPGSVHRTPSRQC
CHO-K1 Ca antag = M1 antagonist counterscreen hit in parental CHO-K1 cells. 360,000 tested, 0.6% active. ATP-induced calcium, Fluo-8 fluorescence. inhibition, % at 3 µM;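 active = inhibition above a per-plate cutoff, the plate's mean sample inhibition plus 3 SD, cut at about 24% in these data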;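 also: 0% = DMSO plus EC80 ATP and 100% = DMSO alone without ATP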
CHRM1 agonist = human M1 muscarinic receptor agonists, primary screen, Fluo-8 calcium fluorescence, CHO-K1 cells, HTS. 360,000 tested, 0.33% active. CHO-K1 hM1, agonist mode; 0% DMSO, 100% acetylcholine EC100. activation, % at 3 µM;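 active = activation above the run's mean compound activation plus 3 SD, cut at about 16% in these data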;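 also: peak over basal fluorescence ratio within a 140 s kinetic read after compound addition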
CHRM1 PAM = human M1 muscarinic receptor positive allosteric modulators, primary screen, CHO-K1 cells, Fluo-8 calcium fluorescence, 1536-well. activation, % at 3 µM. CHO-K1 hM1, ACh EC20; 0% = ACh EC20, 100% = maximal ACh. AID 588819, 2011. 360,000 tested, 0.088% active. Muscarinic acetylcholine receptor M1 (Homo sapiens), P11229; in the data active = activation above about 19%, passing the limit was not always enough
M1 PAM parental = nonselective calcium activators in parental CHO-K1 cells, primary screen, counter-screen for M1 PAM project, cell-based, Fluo-8 calcium fluorescence, full deck, 1536-well. ATP EC20; 0% at ATP EC20, 100% at ATP max. activation, % at 3 µM. 360,000 tested, 0.02% active;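 active = activation above the run cutoff, the mean activation of all test compounds plus 3 SD, cut at about 40% in these data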;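 also: peak over basal fluorescence ratio in a 140 s read after ATP addition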
CHO-K1 Ca ag = counter-screen for M1 agonists: effect in parental CHO-K1 cells. Fluo-8 calcium fluorescence; scaled to maximal ATP response, vehicle zero. activation, % at 3 µM. 360,000 tested, 0.48% active; in the data active = activation above about 15%;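 also: untransfected CHO-K1 host cells lacking M1 receptor as counterscreen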
Active calls of the source: *. Hits are enriched below; roughly 2.3% of the tested compounds scored in any of these assays.

Screening CC(C)Cn1c(N)c(C(=O)COC(=O)Cc2cccs2)c(=O)n(C)c1=O returned M1 antag 30*, CHO-K1 Ca antag 12, CHRM1 agonist 3, CHRM1 PAM -12, M1 PAM parental -11 and CHO-K1 Ca ag 13.
For N#CC1=C(N)Oc2nc(-c3ccccc3)[nH]c2C1c1cccnc1 (centres undefined) the results were M1 antag -4, CHO-K1 Ca antag 32*, CHRM1 agonist -4, CHRM1 PAM 0, M1 PAM parental -7 and CHO-K1 Ca ag 0.
Screening CS(=O)(=O)N1CCCC(c2nc(-c3ccc(S(=O)(=O)NCc4ccccc4)cc3)no2)C1 (centres undefined) returned M1 antag 36*, CHO-K1 Ca antag 34*, CHRM1 agonist 3, CHRM1 PAM -18, M1 PAM parental -14 and CHO-K1 Ca ag 15.
For CCn1c(NCc2cccs2)nc2ccccc21 the results were M1 antag -26, CHO-K1 Ca antag -12, CHRM1 agonist -3, CHRM1 PAM 15, M1 PAM parental 1 and CHO-K1 Ca ag 0.
OCC1(Cc2ccccc2Cl)CCN(C/C=C/c2ccccc2)CC1 was read as M1 antag 62*, CHO-K1 Ca antag 3, CHRM1 agonist -5, CHRM1 PAM -26, M1 PAM parental 4 and CHO-K1 Ca ag 3.
Screening CN1CCN(S(=O)(=O)c2ccc(NC(=O)c3cccc(S(=O)(=O)N4CCCC4)c3)cc2)CC1 returned M1 antag 98*, CHO-K1 Ca antag 2, CHRM1 agonist -5, CHRM1 PAM -23, M1 PAM parental -6 and CHO-K1 Ca ag 0.
Cc1occc1C(=O)NNC(=O)Nc1ccc(Cl)c(Cl)c1 was read as M1 antag -10, CHO-K1 Ca antag -11, CHRM1 agonist -4, CHRM1 PAM 7, M1 PAM parental 10 and CHO-K1 Ca ag 1.
COC(=O)C1=C(C)N(Cc2ccccc2)C(=NCc2ccccc2)N[C@H]1c1cccc(C(F)(F)F)c1 was read as M1 antag 7, CHO-K1 Ca antag 16, CHRM1 agonist -3, CHRM1 PAM 5, M1 PAM parental 1 and CHO-K1 Ca ag 21*.
Screening CN(c1ccc(OCC(=O)OCC(=O)Nc2ccc(F)cc2)cc1)S(=O)(=O)c1ccc(Cl)cc1 returned M1 antag 13, CHO-K1 Ca antag 4, CHRM1 agonist -3, CHRM1 PAM -11, M1 PAM parental 6 and CHO-K1 Ca ag 11.
For NCC(c1ccccc1Cl)c1c[nH]c2ccccc12 (centres undefined) the results were M1 antag -14, CHO-K1 Ca antag -6, CHRM1 agonist -2, CHRM1 PAM 5, M1 PAM parental 19 and CHO-K1 Ca ag 1.
For COCCNC(=O)C1CCCN(S(=O)(=O)c2c(C)noc2/C=C/c2cccs2)C1 (centres undefined) the results were M1 antag -7, CHO-K1 Ca antag -13, CHRM1 agonist 0, CHRM1 PAM 5, M1 PAM parental 0 and CHO-K1 Ca ag 3.
For CN(C)c1ccc(-c2cccc3nccn23)cc1 the results were M1 antag -9, CHO-K1 Ca antag -9, CHRM1 agonist -8, CHRM1 PAM 1, M1 PAM parental 16 and CHO-K1 Ca ag 1.
Screening COc1ccc(NC(=O)C2(S(=O)(=O)c3ccc(C)cc3)CC2)cc1 returned M1 antag -6, CHO-K1 Ca antag -11, CHRM1 agonist -6, CHRM1 PAM 5, M1 PAM parental 10 and CHO-K1 Ca ag 0.
Screening CCC(=O)Nc1nnc(SCCN2CCOCC2)s1 returned M1 antag 33*, CHO-K1 Ca antag 10, CHRM1 agonist -8, CHRM1 PAM -10, M1 PAM parental -1 and CHO-K1 Ca ag 9.
For CN(CC(=O)Nc1ccc(Cl)c(Cl)c1)C(=O)/C=C/c1ccc(F)cc1 the results were M1 antag 0, CHO-K1 Ca antag 26*, CHRM1 agonist -2, CHRM1 PAM 6, M1 PAM parental -9 and CHO-K1 Ca ag -1.
Screening CC(C)N(CCn1c(SCC(=O)N2CC(=O)Nc3ccccc32)nc2ccccc2c1=O)C(C)C returned M1 antag 61*, CHO-K1 Ca antag -20, CHRM1 agonist -6, CHRM1 PAM -23, M1 PAM parental 3 and CHO-K1 Ca ag 0.
`O=C(Nc1ccc(N2CCCC2)cc1)c1cc(Br)ccc1Cl` gave M1 antag 53*, CHO-K1 Ca antag 2, CHRM1 agonist -8, CHRM1 PAM -28, M1 PAM parental -10 and CHO-K1 Ca ag 0.
CSCC[C@H](N)C(=O)NC[C@H]1CC[C@H](C(=O)N[C@@H](Cc2ccccc2)C(=O)O)CC1 was read as M1 antag -5, CHO-K1 Ca antag 1, CHRM1 agonist -4, CHRM1 PAM 2, M1 PAM parental 5 and CHO-K1 Ca ag 0.
OC(COc1ccc2c(c1)CCC2)CN1CCN(c2ccccc2F)CC1 (centres undefined) was read as M1 antag -4, CHO-K1 Ca antag -17, CHRM1 agonist -7, CHRM1 PAM 1, M1 PAM parental 11 and CHO-K1 Ca ag 3.
Screening CCOC(=O)CCCCCCCCC(=O)Nc1ccc(-n2[nH]c(=O)cc2C)cc1 returned M1 antag -9, CHO-K1 Ca antag -19, CHRM1 agonist 20*, CHRM1 PAM -2, M1 PAM parental 8 and CHO-K1 Ca ag 10.
Screening CCOC(=O)c1c(C)[nH]c(C(=O)COC(=O)C2CC2)c1C returned M1 antag 31*, CHO-K1 Ca antag 13, CHRM1 agonist 0, CHRM1 PAM -12, M1 PAM parental -24 and CHO-K1 Ca ag 0.
For C/C(=N\NC(=O)CSc1nc(C)[nH]c1[N+](=O)[O-])c1ccc(F)cc1 the results were M1 antag -17, CHO-K1 Ca antag -5, CHRM1 agonist -1, CHRM1 PAM 11, M1 PAM parental -16 and CHO-K1 Ca ag 1.
Screening CC(C)C(NC(=O)c1ccc(Cl)cc1)C(=O)NCC1CCCO1 (centres undefined) returned M1 antag -6, CHO-K1 Ca antag -9, CHRM1 agonist -6, CHRM1 PAM 7, M1 PAM parental 7 and CHO-K1 Ca ag 0.
For Fc1cc(F)c(F)c(SCn2cc(Br)cn2)c1F the results were M1 antag -10, CHO-K1 Ca antag -12, CHRM1 agonist -6, CHRM1 PAM 6, M1 PAM parental 18 and CHO-K1 Ca ag 0.
N=c1occ(C(=O)c2cc(F)ccc2O)cc1C(=O)NC1CCCCC1 was read as M1 antag 17, CHO-K1 Ca antag 24*, CHRM1 agonist 0, CHRM1 PAM -11, M1 PAM parental -15 and CHO-K1 Ca ag 5.

Assay outcomes from PubChem.
